The values that follow come from article PMC12820563, “FoxP3 forms a head-to-head dimer in vivo and stabilizes its multimerization on adjacent microsatellites”.

Whole data set: some 16,000 sequences, median “rpm ratio (pull-down/input)” near 0.94, cut for the highest 2% near 1.7. What follows is part of a selection rich in the highest values, with near analogues and random picks from the rest.

The target of this test is T1, MBP-FoxP1dN (Mus musculus, UniProt P58462 326-579).
T1 sequence: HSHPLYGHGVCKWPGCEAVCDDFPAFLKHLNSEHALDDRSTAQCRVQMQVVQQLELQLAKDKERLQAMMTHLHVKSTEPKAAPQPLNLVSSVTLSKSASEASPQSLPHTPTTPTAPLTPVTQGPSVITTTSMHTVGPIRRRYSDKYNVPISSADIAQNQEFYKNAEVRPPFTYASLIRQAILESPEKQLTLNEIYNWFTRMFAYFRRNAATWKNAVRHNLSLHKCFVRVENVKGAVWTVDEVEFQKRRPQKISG
Put plainly: PD-seq (MBP pull-down with sequencing); 20 mM Tris-HCl pH 7.5, 100 mM NaCl, 1.5 mM MgCl2, 0.4 uM protein, 0.1 uM dsDNA library, 30 min, room temperature, amylose pull-down; high values mean tight binding. Particulars: protein: recombinant; tags: His6-MBP; chain copies: 2; dsDNA, one strand shown. The procedure, abridged: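 The N-terminus-lacking fragment of mouse FoxP3 or FoxP1 carried a His6-MBP tag and was expressed in E. coli. At 0.4 µM it was incubated with 0.1 µM Klenow-filled degenerate double-stranded DNA library for 30 min at room temperature in Tris pH 7.5 buffer with NaCl and MgCl2, and complexes were caught on amylose resin, washed three times, released with proteinase K, PCR-barcoded and Illumina-sequenced. Binding is reads-per-million enrichment of pull-down over input with replicates pooled.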
As for “GATGATTGTTCTCCCAGCTGATGAATTATCGTGTTCGAGTAAACAAATTTTCCTAATCTTTCTGTTCAAGCGCCATCTAC”, the binding signal was 1.08 RPM ratio (pull-down/input).
For “GATGATTGTTCTCCCAGCTGATGAATTAAACAGATCGAGTAAACAAATTTTCCTAATCTTTCTGTTCAAGCGCCATCTAC” the value was 1.27 RPM ratio (pull-down/input); for “GATGATTGTTCTCCCAGCTGATGAATTTTTCTTGTCGAGTAAACAAATTTTCCTAATCTTTCTGTTCAAGCGCCATCTAC”, 1.1 RPM ratio (pull-down/input); for “GATGATTGTTCTCCCAGCTGATGAATTTTTTGTATCGAGTAAACAAATTTTCCTAATCTTTCTGTTCAAGCGCCATCTAC”, 1.26 RPM ratio (pull-down/input).
For the sequence “GATGATTGTTCTCCCAGCTGATGAATTCCTGTTTTCGAGTAAACAAATTTTCCTAATCTTTCTGTTCAAGCGCCATCTAC”, the binding signal is 2.04 RPM ratio (pull-down/input).
Consider “GATGATTGTTCTCCCAGCTGATGAATTGACGCGGTCGAGTAAACAAATTTTCCTAATCTTTCTGTTCAAGCGCCATCTAC”, for which the binding signal is 1.01 RPM ratio (pull-down/input).
In the case of “GATGATTGTTCTCCCAGCTGATGAATTTGTGAGCTCGAGTAAACAAATTTTCCTAATCTTTCTGTTCAAGCGCCATCTAC”, the binding signal is 0.999 RPM ratio (pull-down/input).
“GATGATTGTTCTCCCAGCTGATGAATTTACATCCTCGAGTAAACAAATTTTCCTAATCTTTCTGTTCAAGCGCCATCTAC”: the binding signal is 1.26 RPM ratio (pull-down/input).
For “GATGATTGTTCTCCCAGCTGATGAATTTTTGCACTCGAGTAAACAAATTTTCCTAATCTTTCTGTTCAAGCGCCATCTAC” the value was 0.891 RPM ratio (pull-down/input); for “GATGATTGTTCTCCCAGCTGATGAATTCAGGGCTTCGAGTAAACAAATTTTCCTAATCTTTCTGTTCAAGCGCCATCTAC”, 0.881 RPM ratio (pull-down/input).
For “GATGATTGTTCTCCCAGCTGATGAATTACCATTGTCGAGTAAACAAATTTTCCTAATCTTTCTGTTCAAGCGCCATCTAC”, the binding signal was 1.04 RPM ratio (pull-down/input).
For “GATGATTGTTCTCCCAGCTGATGAATTTGTTCTTTCGAGTAAACAAATTTTCCTAATCTTTCTGTTCAAGCGCCATCTAC” the value was 1.3 RPM ratio (pull-down/input); for “GATGATTGTTCTCCCAGCTGATGAATTGTTATTATCGAGTAAACAAATTTTCCTAATCTTTCTGTTCAAGCGCCATCTAC”, 3.14 RPM ratio (pull-down/input).
For “GATGATTGTTCTCCCAGCTGATGAATTTCTTGGGTCGAGTAAACAAATTTTCCTAATCTTTCTGTTCAAGCGCCATCTAC” the value was 0.716 RPM ratio (pull-down/input).
For “GATGATTGTTCTCCCAGCTGATGAATTTTCTAATTCGAGTAAACAAATTTTCCTAATCTTTCTGTTCAAGCGCCATCTAC” the value was 1.05 RPM ratio (pull-down/input); for “GATGATTGTTCTCCCAGCTGATGAATTTCCTGTTTCGAGTAAACAAATTTTCCTAATCTTTCTGTTCAAGCGCCATCTAC”, 0.949 RPM ratio (pull-down/input); for “GATGATTGTTCTCCCAGCTGATGAATTGTTTGGTTCGAGTAAACAAATTTTCCTAATCTTTCTGTTCAAGCGCCATCTAC”, 1.81 RPM ratio (pull-down/input).
For the sequence “GATGATTGTTCTCCCAGCTGATGAATTTGAAATCTCGAGTAAACAAATTTTCCTAATCTTTCTGTTCAAGCGCCATCTAC”, the binding signal is 0.737 RPM ratio (pull-down/input).
For “GATGATTGTTCTCCCAGCTGATGAATTAAGATGATCGAGTAAACAAATTTTCCTAATCTTTCTGTTCAAGCGCCATCTAC” the value was 0.992 RPM ratio (pull-down/input); for “GATGATTGTTCTCCCAGCTGATGAATTTCTGTCCTCGAGTAAACAAATTTTCCTAATCTTTCTGTTCAAGCGCCATCTAC”, 0.915 RPM ratio (pull-down/input).
Take “GATGATTGTTCTCCCAGCTGATGAATTTGTCCTTTCGAGTAAACAAATTTTCCTAATCTTTCTGTTCAAGCGCCATCTAC”: the binding signal was 1.08 RPM ratio (pull-down/input).
For “GATGATTGTTCTCCCAGCTGATGAATTCCCTCGGTCGAGTAAACAAATTTTCCTAATCTTTCTGTTCAAGCGCCATCTAC” the value was 0.759 RPM ratio (pull-down/input).
For “GATGATTGTTCTCCCAGCTGATGAATTTTTGCAATCGAGTAAACAAATTTTCCTAATCTTTCTGTTCAAGCGCCATCTAC” the value was 1.26 RPM ratio (pull-down/input); for “GATGATTGTTCTCCCAGCTGATGAATTCGTCCTATCGAGTAAACAAATTTTCCTAATCTTTCTGTTCAAGCGCCATCTAC”, 0.835 RPM ratio (pull-down/input).
For “GATGATTGTTCTCCCAGCTGATGAATTCACCCGGTCGAGTAAACAAATTTTCCTAATCTTTCTGTTCAAGCGCCATCTAC” the value was 0.783 RPM ratio (pull-down/input).
As for “GATGATTGTTCTCCCAGCTGATGAATTTGCAACATCGAGTAAACAAATTTTCCTAATCTTTCTGTTCAAGCGCCATCTAC”, the binding signal is 1.7 RPM ratio (pull-down/input).
On to “GATGATTGTTCTCCCAGCTGATGAATTATGTGTGTCGAGTAAACAAATTTTCCTAATCTTTCTGTTCAAGCGCCATCTAC”, for which the binding signal was 1.4 RPM ratio (pull-down/input).
Consider “GATGATTGTTCTCCCAGCTGATGAATTAATTACATCGAGTAAACAAATTTTCCTAATCTTTCTGTTCAAGCGCCATCTAC”, for which the binding signal was 1.26 RPM ratio (pull-down/input).
For “GATGATTGTTCTCCCAGCTGATGAATTTTATGACTCGAGTAAACAAATTTTCCTAATCTTTCTGTTCAAGCGCCATCTAC” the value was 0.916 RPM ratio (pull-down/input); for “GATGATTGTTCTCCCAGCTGATGAATTCGCTGTATCGAGTAAACAAATTTTCCTAATCTTTCTGTTCAAGCGCCATCTAC”, 1.04 RPM ratio (pull-down/input).
For “GATGATTGTTCTCCCAGCTGATGAATTCATCTTATCGAGTAAACAAATTTTCCTAATCTTTCTGTTCAAGCGCCATCTAC” the value was 0.961 RPM ratio (pull-down/input).
For “GATGATTGTTCTCCCAGCTGATGAATTTACCATCTCGAGTAAACAAATTTTCCTAATCTTTCTGTTCAAGCGCCATCTAC” the value was 1.19 RPM ratio (pull-down/input).
